# Laboratory results as given in PubChem BioAssay (Tox21).
# Where “and” joins values, the source holds several entries; their conditions need not be identical. Equal values may be shown once. Inconclusive results are not listed. Where a call stands in place of a potency, no number is given. A structure can be active in one record and inactive in another. Calls of active or inactive are those of the source. Unless noted, calls follow the shape of the dose curve; as a rule, active = well fitted curve in the direction sought with a large enough effect in the repeat runs; inconclusive = weak or mixed curves; inactive = no such curve, though single readings can be large; an effect the other way counts as inactive or inconclusive.
# Legend:
# [1] = qHTS assay to identify small molecule agonists of the peroxisome proliferator-activated receptor delta (PPARd) signaling pathway - cell viability counter screen (AID 743211); also: nearly all actives have a fitted effect of over 55% in size; also: potency is read from the fitted curve at half-maximal effect
# How it was run: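 Multiplexed format: after the 2 h room-temperature LiveBLAzer B/G FRET step, CellTiter-Glo was added to the same wells. Luminescence after 30 min gave cell viability; compound exposure was 17 h at 37C.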
# [2] = target: Peroxisome proliferator-activated receptor delta (Homo sapiens) (UniProt Q03181); experiment: qHTS assay to identify small molecule agonists of the peroxisome proliferator-activated receptor delta (PPARd) signaling pathway (AID 743212; calls by dose curve)
# How it was run: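 Tox21 library screened in GeneBLAzer PPARd UAS-bla HEK293H cells. After compound treatment at 37 C, a FRET-based beta-lactamase substrate was applied for 2 h and fluorescence recorded.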
# [3] = qHTS assay to identify small molecule antagonists of the peroxisome proliferator-activated receptor delta (PPARd) signaling pathway - cell viability counter screen (AID 743213); also: nearly all actives have a fitted effect of over 50% in size; also: potency is read from the fitted curve at half-maximal effect
# How it was run: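 Cytotoxicity counter screen: CellTiter-Glo luminescence read 30 min after addition, in the same wells as the reporter assay. There, PPARd UAS-bla HEK293H cells (3000/well) were treated 17 h at 37 C with compound and 300 nM L165041.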
# [4] = target: Peroxisome proliferator-activated receptor delta (Homo sapiens) (UniProt Q03181); experiment: qHTS assay to identify small molecule antagonists of the peroxisome proliferator-activated receptor delta (PPARd) signaling pathway (AID 743215; active = well fitted inhibition curve with a large enough effect in the signal ratio in the repeat runs, not every such curve was filed as active; the % refers to the signal ratio;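 also: cells stimulated with agonist L165041 at 300 nM final during compound exposure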; also: potency is read from the fitted curve at half-maximal effect)
# How it was run: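 Fluorescence from cleaved LiveBLAzer B/G FRET substrate (2 h, room temperature) reports PPARd-driven beta-lactamase in HEK293H UAS-bla cells. Cells had been treated 17 h at 37 C with compound plus 300 nM final L165041.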
# [5] = qHTS assay to identify small molecule agonists of the farnesoid-X-receptor (FXR) signaling pathway - cell viability counter screen (AID 743218); also: nearly all actives have a fitted effect of over 45% in size
# How it was run: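 Readout: CellTiter-Glo luminescence, 30 min RT, multiplexed after the FXR-bla FRET reading. HEK 293T FXR-UAS-bla cells received compound 5 h post-plating and were incubated 16 h at 37 C.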
# [6] = qHTS assay to identify small molecule antagonists of the farnesoid-X-receptor (FXR) signaling pathway - cell viability counter screen (AID 743221; active = well fitted cell-killing curve with a large enough effect in the repeat runs, not every such curve was filed as active; also: nearly all actives have a fitted effect of over 50% in size; also: potency is read from the fitted curve at half-maximal effect)
# How it was run: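 CellTiter-Glo, 30 min RT, luminescence; same wells as the LiveBLAzer FRET read. Cells: FXR-UAS-bla HEK 293T. Treatment: compound with chenodeoxycholic acid 50 uM final, 16 h at 37 C.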
# [7] = target: Vitamin D3 receptor (Homo sapiens) (UniProt P11473); experiment: qHTS assay to identify small molecule agonists of the vitamin D receptor (VDR) signaling pathway (AID 743222; calls by dose curve)
# How it was run: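 Following 4 h attachment at 37C, VDR-bla cells (2,000 per well) received DMSO-dissolved compounds or controls. After 16 h incubation, LiveBLAzer B/G FRET substrate was added and fluorescence read 2 h later at room temperature.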
# [8] = target: Vitamin D3 receptor (Homo sapiens) (UniProt P11473); experiment: qHTS assay to identify small molecule antagonists of the vitamin D receptor (VDR) signaling pathway (AID 743223; active = well fitted inhibition curve with a large enough effect in the signal ratio in the repeat runs, not every such curve was filed as active; the % refers to the signal ratio)
# How it was run: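 After VDR-bla cells are plated and left 4 h at 37C, DMSO-dissolved compounds and 3 nM (final) calcitriol agonist are added. Incubation continues 16 h at 37C; FRET beta-lactamase substrate then develops 2 h at room temperature.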
# [9] = target: Bile acid receptor (Homo sapiens) (UniProt Q96RI1); experiment: qHTS assay to identify small molecule antagonists of the farnesoid-X-receptor (FXR) signaling pathway (AID 743217; active = well fitted inhibition curve with a large enough effect in the signal ratio in the repeat runs, not every such curve was filed as active; the % refers to the signal ratio; also: potency is read from the fitted curve at half-maximal effect)
# How it was run: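 FRET fluorescence after 2 h room-temperature LiveBLAzer loading gives the readout. Prior step: FXR-bla HEK 293T cells, seeded and incubated 5 h, received test compounds plus 50 uM final CDCA for 16 h at 37 °C.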
# [10] = target: Bile acid receptor (Homo sapiens) (UniProt Q96RI1); experiment: qHTS assay to identify small molecule agonists of the farnesoid-X-receptor (FXR) signaling pathway (AID 743220; active = well fitted activation curve with a large enough effect in the signal ratio in the repeat runs, not every such curve was filed as active; the % refers to the signal ratio)
# How it was run: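 FXR-UAS-bla HEK 293T cells carrying a UAS-driven beta-lactamase reporter were plated for 5 h at 37C/5% CO2, then exposed to DMSO-dissolved Tox21 10K compounds for 16 h at 37C. A LiveBLAzer B/G FRET substrate was loaded for 2 h at room temperature before fluorescence reading.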
# Chain of Bile acid receptor (Homo sapiens) (Q96RI1 whole entry, looked up): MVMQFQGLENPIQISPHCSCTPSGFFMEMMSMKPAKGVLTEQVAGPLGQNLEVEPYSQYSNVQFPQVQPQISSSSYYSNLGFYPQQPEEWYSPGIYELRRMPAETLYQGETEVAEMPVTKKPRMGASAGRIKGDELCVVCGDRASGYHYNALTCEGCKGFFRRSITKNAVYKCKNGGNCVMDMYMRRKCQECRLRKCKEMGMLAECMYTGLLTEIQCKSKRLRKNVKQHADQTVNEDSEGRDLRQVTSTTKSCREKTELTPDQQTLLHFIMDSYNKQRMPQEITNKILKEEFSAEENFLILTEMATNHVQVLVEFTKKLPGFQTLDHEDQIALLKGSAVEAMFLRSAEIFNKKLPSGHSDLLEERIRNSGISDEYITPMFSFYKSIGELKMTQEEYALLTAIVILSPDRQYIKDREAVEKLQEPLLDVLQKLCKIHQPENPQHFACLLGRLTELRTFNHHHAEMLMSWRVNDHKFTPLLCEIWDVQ
# Chain of Peroxisome proliferator-activated receptor delta (Homo sapiens) (Q03181 whole entry, looked up): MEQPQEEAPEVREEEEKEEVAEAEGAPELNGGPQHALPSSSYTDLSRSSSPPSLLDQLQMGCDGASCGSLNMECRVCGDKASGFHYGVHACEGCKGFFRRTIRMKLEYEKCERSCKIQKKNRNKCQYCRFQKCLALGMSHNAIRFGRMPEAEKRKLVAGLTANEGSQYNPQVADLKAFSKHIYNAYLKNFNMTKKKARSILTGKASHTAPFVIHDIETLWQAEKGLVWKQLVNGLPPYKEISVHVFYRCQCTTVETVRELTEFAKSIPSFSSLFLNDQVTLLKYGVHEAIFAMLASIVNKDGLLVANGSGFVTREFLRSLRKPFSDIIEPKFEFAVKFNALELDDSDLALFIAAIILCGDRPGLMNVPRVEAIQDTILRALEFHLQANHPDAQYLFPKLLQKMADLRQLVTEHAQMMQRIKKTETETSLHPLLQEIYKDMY
# Chain of Vitamin D3 receptor (Homo sapiens) (P11473 whole entry, looked up): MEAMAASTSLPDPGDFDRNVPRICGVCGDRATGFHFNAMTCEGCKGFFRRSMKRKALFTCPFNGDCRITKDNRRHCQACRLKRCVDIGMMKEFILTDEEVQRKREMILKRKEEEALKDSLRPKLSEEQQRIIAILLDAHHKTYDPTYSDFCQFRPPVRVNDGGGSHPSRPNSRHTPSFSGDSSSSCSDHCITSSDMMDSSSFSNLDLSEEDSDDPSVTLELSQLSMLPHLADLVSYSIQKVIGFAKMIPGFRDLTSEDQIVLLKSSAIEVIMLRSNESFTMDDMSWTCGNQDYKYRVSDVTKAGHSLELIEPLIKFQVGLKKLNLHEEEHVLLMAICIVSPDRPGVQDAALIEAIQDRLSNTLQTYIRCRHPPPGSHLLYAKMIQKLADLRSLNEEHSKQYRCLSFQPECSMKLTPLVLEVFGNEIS
SMILES,Potency [1],Potency [2],Potency [3],Potency [4],Potency [5],Potency [6],Potency [7],Potency [8],Potency [9],outcome [10]
COc1ccc(C(Cl)=C(c2ccc(OC)cc2)c2ccc(OC)cc2)cc1,inactive,inactive,inactive,inactive,inactive,inactive,inactive,inactive,,
Cc1ncc([N+](=O)[O-])n1CCO,inactive,inactive,inactive,inactive,inactive,inactive,,,,
Cc1cc(C)nc(NS(=O)(=O)c2ccc(N)cc2)n1,inactive,inactive,inactive,inactive,inactive,inactive,,,inactive,inactive
O=c1[nH]cc(F)c(=O)[nH]1,inactive,inactive,inactive,inactive,inactive,inactive,inactive,inactive,inactive,inactive
CCCCOC(=O)c1ccc(O)cc1,inactive,inactive,inactive,inactive,inactive,inactive,inactive,inactive,inactive,inactive
O=C1NC(=O)C(c2ccccc2)(c2ccccc2)N1,inactive,inactive,inactive,inactive,inactive,inactive,,,,
CS(=O)(=O)OCCCCOS(C)(=O)=O,inactive,inactive,inactive,inactive,inactive,inactive,inactive,inactive,,
CN(C)CCOC(C)(c1ccccc1)c1ccccn1 (stereo not drawn),inactive,inactive,inactive,inactive,inactive,inactive,inactive,inactive,inactive,inactive
CC12CCC(CC1)C(C)(C)O2,inactive,inactive,inactive,inactive,inactive,inactive,inactive,inactive,inactive,inactive
Nc1c(N=Nc2ccc(-c3ccc(N=Nc4cc(S(=O)(=O)O)c5ccccc5c4N)cc3)cc2)cc(S(=O)(=O)O)c2ccccc12,inactive,inactive,inactive,inactive,inactive,inactive,,inactive,inactive,inactive
Nc1ccc(O)c([N+](=O)[O-])c1,inactive,inactive,inactive,,,,,,,
O=S1(=O)OC(c2ccc(O)cc2)(c2ccc(O)cc2)c2ccccc21,inactive,inactive,inactive,inactive,inactive,inactive,inactive,inactive,,
O=CC(=O)c1ccccc1,inactive,inactive,inactive,inactive,inactive,inactive,,,,
CN(C)C(=O)Nc1ccc(Cl)c(Cl)c1,inactive,inactive,inactive,inactive,inactive,inactive,,,,
OC[C@H]1O[C@H](O[C@]2(CCl)O[C@H](CCl)[C@@H](O)[C@@H]2O)[C@H](O)[C@@H](O)[C@H]1Cl,inactive,inactive,inactive,inactive,inactive,inactive,inactive,inactive,,
CCCCCCCC(=O)OCC(COC(=O)CCCCCCC)OC(=O)CCCCCCC,inactive,inactive,inactive,inactive,inactive,inactive,inactive,inactive,inactive,inactive
CN(N=O)C(=O)N[C@@H]1[C@@H](O)[C@H](O)[C@@H](CO)O[C@@H]1O,inactive,inactive,inactive,inactive,inactive,inactive,inactive,inactive,inactive,inactive
Cc1c(C(=O)O)c(O)cc2c1C(=O)c1c(O)c([C@@H]3O[C@H](CO)[C@@H](O)[C@H](O)[C@H]3O)c(O)c(O)c1C2=O,inactive,inactive,inactive,inactive,inactive,inactive,inactive,inactive,inactive,inactive
CCCCNC(=O)NS(=O)(=O)c1ccc(C)cc1,inactive,inactive,inactive,inactive,inactive,inactive,inactive,inactive,inactive,inactive
CN1CCc2cccc3c2[C@H]1Cc1ccc(O)c(O)c1-3,49.5 µM (active) and 10.3 µM (active) and 21.1 µM (active),inactive,49.5 µM (active) and 18.3 µM (active),55.5 µM (active) and 10.3 µM (active),,44.1 µM (active) and inactive,inactive,inactive,39.3 µM (active) and 18.3 µM (active),inactive
Cc1ncc([N+](=O)[O-])n1C,inactive,inactive,inactive,inactive,inactive,inactive,inactive,inactive,inactive,inactive
O=c1[nH]cnc2c1ncn2[C@H]1CC[C@@H](CO)O1,inactive,inactive,inactive,inactive,inactive,inactive,,,,
CCCCC(CC)C(=O)O (stereo not drawn),inactive,inactive,inactive,inactive,inactive,inactive,,,,
CCOC(N)=O,inactive,inactive,inactive,inactive,inactive,inactive,,,,
Cc1cn([C@H]2C=C[C@@H](CO)O2)c(=O)[nH]c1=O,inactive,inactive,inactive,inactive,inactive,inactive,inactive,inactive,inactive,inactive
NC(=O)c1cccnc1,inactive,inactive,inactive,inactive,inactive,inactive,inactive,inactive,inactive,inactive
